Laboratory results: the supplement of paper PMC4466140

target: AgAbp1; experiment: SPOT peptide array binding signal intensity (averaged, normalized) (arbitrary units (background-subtracted, floor 0; scale differs between SH3 domains)); higher = stronger binding of the SH3 domain to the peptide
Procedure, shortened: (§1)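 GST-SH3 fusions from four yeast species, purified on glutathione Sepharose, were incubated at 10 μg/ml overnight at 4°C on membranes of synthetic 15-mer peptides in which cysteines were replaced with serines. Binding signal is the normalized, background-subtracted spot intensity averaged over replicates, in domain-specific arbitrary units.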

Binder	SPOT peptide array binding signal intensity
NNFYRPLLRSVLVLL	≤ 0

target: AgBbc1; experiment: as above
Procedure, shortened: as §1

Binder	SPOT peptide array binding signal intensity
NNFYRPLLRSVLVLL	≤ 0

target: AgBem1-D1; experiment: as above
Procedure, shortened: as §1

Binder	SPOT peptide array binding signal intensity
NNFYRPLLRSVLVLL	8

target: AgBzz1-D1; experiment: as above
Procedure, shortened: as §1

Binder	SPOT peptide array binding signal intensity
NNFYRPLLRSVLVLL	13

target: AgBzz1-D2; experiment: as above
Procedure, shortened: as §1

Binder	SPOT peptide array binding signal intensity
NNFYRPLLRSVLVLL	18

target: AgCyk3; experiment: as above
Procedure, shortened: as §1

Binder	SPOT peptide array binding signal intensity
NNFYRPLLRSVLVLL	≤ 0

target: AgFus1; experiment: as above
Procedure, shortened: as §1

Binder	SPOT peptide array binding signal intensity
NNFYRPLLRSVLVLL	246

target: AgHof1; experiment: as above
Procedure, shortened: as §1

Binder	SPOT peptide array binding signal intensity
NNFYRPLLRSVLVLL	≤ 0

target: AgHse1; experiment: as above
Procedure, shortened: as §1

Binder	SPOT peptide array binding signal intensity
NNFYRPLLRSVLVLL	722

target: AgLsb1; experiment: as above
Procedure, shortened: as §1

Binder	SPOT peptide array binding signal intensity
NNFYRPLLRSVLVLL	0.5

target: AgLsb4; experiment: as above
Procedure, shortened: as §1

Binder	SPOT peptide array binding signal intensity
NNFYRPLLRSVLVLL	10.5

target: AgMyo5; experiment: as above
Procedure, shortened: as §1

Binder	SPOT peptide array binding signal intensity
NNFYRPLLRSVLVLL	≤ 0

target: AgNbp2; experiment: as above
Procedure, shortened: as §1

Binder	SPOT peptide array binding signal intensity
NNFYRPLLRSVLVLL	6.5

target: AgRvs167; experiment: as above
Procedure, shortened: as §1

Binder	SPOT peptide array binding signal intensity
NNFYRPLLRSVLVLL	1

target: AgSho1; experiment: as above
Procedure, shortened: as §1

Binder	SPOT peptide array binding signal intensity
NNFYRPLLRSVLVLL	14.5

target: AgSla1-D1-D2; experiment: as above
Procedure, shortened: as §1

Binder	SPOT peptide array binding signal intensity
NNFYRPLLRSVLVLL	1

target: AgSla1-D3; experiment: as above
Procedure, shortened: as §1

Binder	SPOT peptide array binding signal intensity
NNFYRPLLRSVLVLL	2

target: CaAbp1-D1; experiment: as above
Procedure, shortened: as §1

Binder	SPOT peptide array binding signal intensity
NNFYRPLLRSVLVLL	≤ 0

target: CaAbp1-D2; experiment: as above
Procedure, shortened: as §1

Binder	SPOT peptide array binding signal intensity
NNFYRPLLRSVLVLL	≤ 0

target: CaBbc1; experiment: as above
Procedure, shortened: as §1

Binder	SPOT peptide array binding signal intensity
NNFYRPLLRSVLVLL	≤ 0

target: CaBem1-D1; experiment: as above
Procedure, shortened: as §1

Binder	SPOT peptide array binding signal intensity
NNFYRPLLRSVLVLL	≤ 0

target: CaBzz1-D1; experiment: as above
Procedure, shortened: as §1

Binder	SPOT peptide array binding signal intensity
NNFYRPLLRSVLVLL	≤ 0

target: CaBzz1-D2; experiment: as above
Procedure, shortened: as §1

Binder	SPOT peptide array binding signal intensity
NNFYRPLLRSVLVLL	1

target: CaCyk3; experiment: as above
Procedure, shortened: as §1

Binder	SPOT peptide array binding signal intensity
NNFYRPLLRSVLVLL	≤ 0

target: CaFus1; experiment: as above
Procedure, shortened: as §1

Binder	SPOT peptide array binding signal intensity
NNFYRPLLRSVLVLL	2730

target: CaHof1; experiment: as above
Procedure, shortened: as §1

Binder	SPOT peptide array binding signal intensity
NNFYRPLLRSVLVLL	0.75

target: CaHse1; experiment: as above
Procedure, shortened: as §1

Binder	SPOT peptide array binding signal intensity
NNFYRPLLRSVLVLL	21.8

target: CaLsb1; experiment: as above
Procedure, shortened: as §1

Binder	SPOT peptide array binding signal intensity
NNFYRPLLRSVLVLL	≤ 0

target: CaLsb4; experiment: as above
Procedure, shortened: as §1

Binder	SPOT peptide array binding signal intensity
NNFYRPLLRSVLVLL	≤ 0

target: CaMyo5; experiment: as above
Procedure, shortened: as §1

Binder	SPOT peptide array binding signal intensity
NNFYRPLLRSVLVLL	≤ 0

target: CaNbp2; experiment: as above
Procedure, shortened: as §1

Binder	SPOT peptide array binding signal intensity
NNFYRPLLRSVLVLL	72.5

target: CaRvs167; experiment: as above
Procedure, shortened: as §1

Binder	SPOT peptide array binding signal intensity
NNFYRPLLRSVLVLL	3

target: CaRvs167-3; experiment: as above
Procedure, shortened: as §1

Binder	SPOT peptide array binding signal intensity
NNFYRPLLRSVLVLL	1

target: CaSho1; experiment: as above
Procedure, shortened: as §1

Binder	SPOT peptide array binding signal intensity
NNFYRPLLRSVLVLL	80

target: CaSla1-D1-D2; experiment: as above
Procedure, shortened: as §1

Binder	SPOT peptide array binding signal intensity
NNFYRPLLRSVLVLL	≤ 0

target: CaSla1-D3; experiment: as above
Procedure, shortened: as §1

Binder	SPOT peptide array binding signal intensity
NNFYRPLLRSVLVLL	≤ 0

target: ScAbp1; experiment: as above
Procedure, shortened: as §1

Binder	SPOT peptide array binding signal intensity
NNFYRPLLRSVLVLL	≤ 0

target: ScBbc1; experiment: as above
Procedure, shortened: as §1

Binder	SPOT peptide array binding signal intensity
NNFYRPLLRSVLVLL	0.75

target: ScBem1-D1; experiment: as above
Procedure, shortened: as §1

Binder	SPOT peptide array binding signal intensity
NNFYRPLLRSVLVLL	4

target: ScBzz1-D1; experiment: as above
Procedure, shortened: as §1

Binder	SPOT peptide array binding signal intensity
NNFYRPLLRSVLVLL	19

target: ScBzz1-D2; experiment: as above
Procedure, shortened: as §1

Binder	SPOT peptide array binding signal intensity
NNFYRPLLRSVLVLL	6

target: ScCyk3; experiment: as above
Procedure, shortened: as §1

Binder	SPOT peptide array binding signal intensity
NNFYRPLLRSVLVLL	57.5

target: ScFus1; experiment: as above
Procedure, shortened: as §1

Binder	SPOT peptide array binding signal intensity
NNFYRPLLRSVLVLL	238

target: ScHof1; experiment: as above
Procedure, shortened: as §1

Binder	SPOT peptide array binding signal intensity
NNFYRPLLRSVLVLL	1

target: ScHse1; experiment: as above
Procedure, shortened: as §1

Binder	SPOT peptide array binding signal intensity
NNFYRPLLRSVLVLL	1040

target: ScLsb1; experiment: as above
Procedure, shortened: as §1

Binder	SPOT peptide array binding signal intensity
NNFYRPLLRSVLVLL	0.5

target: ScLsb2; experiment: as above
Procedure, shortened: as §1

Binder	SPOT peptide array binding signal intensity
NNFYRPLLRSVLVLL	1

target: ScLsb3; experiment: as above
Procedure, shortened: as §1

Binder	SPOT peptide array binding signal intensity
NNFYRPLLRSVLVLL	0.5

target: ScLsb4; experiment: as above
Procedure, shortened: as §1

Binder	SPOT peptide array binding signal intensity
NNFYRPLLRSVLVLL	≤ 0

target: ScMyo3; experiment: as above
Procedure, shortened: as §1

Binder	SPOT peptide array binding signal intensity
NNFYRPLLRSVLVLL	≤ 0

target: ScMyo5; experiment: as above
Procedure, shortened: as §1

Binder	SPOT peptide array binding signal intensity
NNFYRPLLRSVLVLL	≤ 0

target: ScNbp2; experiment: as above
Procedure, shortened: as §1

Binder	SPOT peptide array binding signal intensity
NNFYRPLLRSVLVLL	13

target: ScPex13; experiment: as above
Procedure, shortened: as §1

Binder	SPOT peptide array binding signal intensity
NNFYRPLLRSVLVLL	0.25

target: ScRvs167; experiment: as above
Procedure, shortened: as §1

Binder	SPOT peptide array binding signal intensity
NNFYRPLLRSVLVLL	2.33

target: ScSho1; experiment: as above
Procedure, shortened: as §1

Binder	SPOT peptide array binding signal intensity
NNFYRPLLRSVLVLL	350

target: ScSla1-D1-D2; experiment: as above
Procedure, shortened: as §1

Binder	SPOT peptide array binding signal intensity
NNFYRPLLRSVLVLL	≤ 0

target: ScSla1-D3; experiment: as above
Procedure, shortened: as §1

Binder	SPOT peptide array binding signal intensity
NNFYRPLLRSVLVLL	0.5

target: SpAbp1-D1; experiment: as above
Procedure, shortened: as §1

Binder	SPOT peptide array binding signal intensity
NNFYRPLLRSVLVLL	≤ 0

target: SpBbc1; experiment: as above
Procedure, shortened: as §1

Binder	SPOT peptide array binding signal intensity
NNFYRPLLRSVLVLL	≤ 0

target: SpBzz1-D1; experiment: as above
Procedure, shortened: as §1

Binder	SPOT peptide array binding signal intensity
NNFYRPLLRSVLVLL	8

target: SpBzz1-D2; experiment: as above
Procedure, shortened: as §1

Binder	SPOT peptide array binding signal intensity
NNFYRPLLRSVLVLL	0.5

target: SpCyk3; experiment: as above
Procedure, shortened: as §1

Binder	SPOT peptide array binding signal intensity
NNFYRPLLRSVLVLL	6.5

target: SpHof1; experiment: as above
Procedure, shortened: as §1

Binder	SPOT peptide array binding signal intensity
NNFYRPLLRSVLVLL	3

target: SpHof1-2; experiment: as above
Procedure, shortened: as §1

Binder	SPOT peptide array binding signal intensity
NNFYRPLLRSVLVLL	4

target: SpHof1-3; experiment: as above
Procedure, shortened: as §1

Binder	SPOT peptide array binding signal intensity
NNFYRPLLRSVLVLL	366

target: SpHse1; experiment: as above
Procedure, shortened: as §1

Binder	SPOT peptide array binding signal intensity
NNFYRPLLRSVLVLL	1050

target: SpLsb1; experiment: as above
Procedure, shortened: as §1

Binder	SPOT peptide array binding signal intensity
NNFYRPLLRSVLVLL	≤ 0

target: SpLsb4; experiment: as above
Procedure, shortened: as §1

Binder	SPOT peptide array binding signal intensity
NNFYRPLLRSVLVLL	≤ 0

target: SpMyo1; experiment: as above
Procedure, shortened: as §1

Binder	SPOT peptide array binding signal intensity
NNFYRPLLRSVLVLL	≤ 0

target: SpNbp2; experiment: as above
Procedure, shortened: as §1

Binder	SPOT peptide array binding signal intensity
NNFYRPLLRSVLVLL	0.5

target: SpPex13; experiment: as above
Procedure, shortened: as §1

Binder	SPOT peptide array binding signal intensity
NNFYRPLLRSVLVLL	5.5

target: SpRvs167; experiment: as above
Procedure, shortened: as §1

Binder	SPOT peptide array binding signal intensity
NNFYRPLLRSVLVLL	0.667

target: SpSla1-D1-D2; experiment: as above
Procedure, shortened: as §1

Binder	SPOT peptide array binding signal intensity
NNFYRPLLRSVLVLL	4

target: SpSla1-D3; experiment: as above
Procedure, shortened: as §1

Binder	SPOT peptide array binding signal intensity
NNFYRPLLRSVLVLL	≤ 0
